From PubChem BioAssay (NCI) come the findings set out here.

“And” between values parts separate entries of the source, which are not always exact repeats. Equal entries are not always repeated. This is part of a sample that, as a whole, favours compounds with a hit. Of some 83,000 tested, about 20% had one in any assay.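 Results are percent growth after 48 hours of single-concentration exposure. 100 means growth as in untreated cells, lower positive values show inhibition; negative values down to -100 show cell death.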 Unmarked numbers belong to inactive results. The source made the active and inactive calls. How the source made its calls: active means growth percent below 10; inactive means the rest.

The subject of this assay is HL-60(TB) leukemia. The assay can be described thus: NCI-60 one-dose screen, 48 h (100 = growth as untreated, 0 = no growth, -100 = all killed). The note with it: 10 µM unless noted.
Turning to `CCn1nc(-c2ccc(C(=O)OC)cc2)nc2c(=O)n(C)c(=O)nc1-2`, the growth was 132%. For `O=C1/C(=C/c2ccc(O)cc2O)N=C2SCCCN12` the value was 100%; for `O=C1C=CC2(NN=C(c3ccccc3)N2c2cccc(Cl)c2)c2cccc(O)c21` (centres undefined), 21.8%; for `COc1ccc(C(=O)C2C(c3ccc(OC)cc3)CN(C)C23C(=O)Nc2ccccc23)cc1` (centres undefined), 99.1%. For `COc1ccc2c(O)c(/C=C3\N=Nc4ccccc43)oc2c1C[C@@H]1CCNC[C@H]1F` the value was 61%; for `Nc1cc(N)ncn1`, 47.3%. For `Cc1nn(-c2ccccc2)c2nc3nc4c(c(N)c3c(-c3ccc(Cl)cc3)c12)CCCC4`, the growth is 104%. Consider `COc1cc2c(c(OC)c1OC)-c1ccc(OC)c(=O)cc1[C@@H](NC(C)=O)CC2`, for which the growth is -36% (active) and -38.2% (active). For `COc1ccc2c(c1)sc1nc(-c3ccc(Br)cc3)cn12` the value was 80.7%. Take `COC(=O)CCCNS(=O)(=O)c1cc(C(=O)Nc2ccc(NC(=O)c3cc(S(=O)(=O)NCCCC(=O)OC)c(O)c(O)c3O)cc2)c(O)c(O)c1O`: the growth is 68%.

Turning to `O=C1C=CC(=O)N1c1ccc2ccccc2c1`, the growth is 83.9% and 88.8%. As for `Clc1ccc(C2=NN(c3ccccc3)[C@H](c3cn(-c4ccccc4)nc3-c3ccccc3)C2)cc1`, the figure is 116%; as for `CNC(=O)c1ccc(C)c(-n2c(C)cc(OCc3ccc(F)cc3F)c(Br)c2=O)c1`, 61.1% and 91%. For `CC1=Nc2cnc(Nc3ccc(OCCN4CCCC4)cc3)nc2Nc2ccccc21`, the growth was 76.4%. As for `O=C1NC(=O)C(CC(=O)n2c(-c3ccccc3)nc3ccccc32)C(=O)N1`, the figure is 106%; as for `CCCCNC(=O)Oc1ccc2c(=O)c3sc4c(=O)c5ccccc5c(=O)c4c3c(=O)c2c1`, -43.3% (active). For `Cc1cc(C)c(CC(=O)O)c(C)c1` the value was 97.3%; for `O=C1N/C(=N/O)S/C1=C/c1cn(-c2ccccc2)nc1-c1ccccc1`, 117%; for `Cc1c(Cc2ccccc2)c(=O)oc2c(C)c(OCc3n[nH]c(=S)o3)ccc12`, 69.7%. On to `N#Cc1ncc(-c2cc(F)c(F)c(F)c2)c(NC2CCCCCC2)n1`, for which the growth was 108%. As for `COC(=O)Nc1nc2ccc(Sc3ccccc3)cc2[nH]1`, the figure is -5.94% (active); as for `NC(N)=Nc1ccc(S(=O)(=O)O)cc1`, 108%.

As for `COc1ccc(S(=O)(=O)Nc2cc(/C=C\c3cc(OC)c(OC)c(OC)c3)cc(OC)c2OC)cc1`, the growth was -42.1% (active).

For `COc1cc(C(=O)NC(=S)NCc2ccncc2)cc(OC)c1OC`, the growth is 89.7%. As for `COc1ccc(Nc2nnc(-c3ccc(OC)c(OC)c3)o2)cc1`, the figure is 84.2%; as for `O=C(NCCc1ccc(O)c(O)c1)C12CC3CC(CC(C3)C1)C2`, 57%. As to `NC1=NC(SCc2ccccc2CCl)c2ncn(Cc3ccccc3CCl)c2N1` (centres undefined), the growth is -25.5% (active). `O=C1Cc2ccccc2C(=O)N1`: the growth was 67.6%. As for `COC1=CC(c2ccc[nH]2)=N/C1=C\c1[nH]c(C)c(C(=O)CCCCC(=O)NCc2ccccc2)c1C`, the figure is 69%; as for `Cn1cc(-c2csc(-c3c[nH]c4ccccc34)n2)c2cccnc21`, 11.5%.

`CCCCCCCCCCCCCCCCNC(=O)Nc1ccc2ccccc2c1`: the growth is 95%. For `O=C(NC[C@H](O)CN1CCc2ccccc2C1)c1cc(NC2COC2)ncn1` the value was 119%; for `O=C1/C(=C/c2ccc(F)cc2)COc2ccc(O)cc21`, 19.1%. For `O=C(Nc1ccc(OS(=O)(=O)c2ccc(F)cc2)cc1)C1CCCCCC1` the value was 56.4%. As for `CN(C)CCCC1(c2ccc(F)cc2)OCc2cc(-c3cccc4[nH]ccc34)ccc21` (centres undefined), the figure is 31.6%; as for `O=C(Nc1cccc(Cl)c1)OCC(COC(=O)Nc1cccc(Cl)c1)(COC(=O)Nc1cccc(Cl)c1)[N+](=O)[O-]`, 45%. For `Cc1cc(O)c(C2=NN(c3ccc(S(N)(=O)=O)cc3)C(c3ccc(Cl)cc3)C2)c(C)c1Cl` (centres undefined), the growth is 18.4%. As for `C=C(C)[C@@H]1CC[C@]2(C(=O)N[C@H](CO)Cc3ccccc3)CC[C@]3(C)[C@H](CC[C@@H]4[C@@]5(C)CCCNC(C)(C)[C@@H]5CC[C@]43C)[C@@H]12`, the figure is -73.3% (active); as for `Cc1ccc(-n2nnc3c(sc4ccccc43)c2=O)cc1`, 92.9%.
